Most compounds without a hit are left out; they make up all but 5.2% or so of the library.
CendR NRP1 mod = NRP-1/CendR interaction modulation. O14786. FAM-RPARPAR peptide binding to NRP-1, fluorescence polarization. inhibition, % at 25 µM. hit rate 0.85% among 360,000. AID 602438;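 active = inhibition or corrected inhibition above about 18%, plus a signal ratio from 0.5 to 1.5, limit read from the data, passing the limit was not always enough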
APOBEC3G inh = APOBEC3G (human) deaminase inhibition; recombinant A3G, ssDNA deamination FAM/TAMRA fluorescence; hit rate 0.28% among 330,000; inhibition, % at 20 µM; Q9HC16;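 active = inhibition of at least 40% at 20 µM, with no more than 30% in the related APOBEC3A deaminase screen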;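 note: plate controls were DMSO wells with A3G for no effect and wells lacking A3G enzyme for full effect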
ALR H2O2 inh = blocks human ALR sulfhydryl oxidase activity; purified ALR, DTT oxidation, H2O2 HRP-luminol luminescence; inhibition, % (test concentration not listed); hit rate 3.8% among 290,000; AID 485317;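 active = mean replicate inhibition above about 79%, with every replicate also reaching it, limit read from the data; inconclusive = only one of the two criteria met; inactive = mean below limit and not every replicate reaching it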
Yeast superoxide = caloric restriction mimetics inhibiting age-related superoxide in yeast; S. cerevisiae aged cells, superoxide DHE fluorescence; stronger effect = lower value; superoxide response (% of plate mean), % at 10 µM; hit rate 0.18% among 330,000; AID 2690;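 active = superoxide response under a set limit, about three screen SD below normal, cut at about 65% in these data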;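 note: yeast aged for seven days with compound at 30 °C before DHE staining; 100% = average MFI of all compound-treated wells on the plate with controls excluded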
PfM18AAP inh = blocks P. falciparum M18 aspartyl aminopeptidase; inhibition, % at 7.35 µM; AID 1822; recombinant PfM18AAP, H-Glu-NHMec fluorogenic cleavage; hit rate 1.2% among 290,000;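 active = inhibition above the campaign mean inhibition over all tested compounds plus 3 SD, cut at about 28% in these data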;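 note: 0% = plate median of test compound wells and 100% = 2 mM ZnCl2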
A3A deaminase = blocks human APOBEC3A ssDNA deamination | P31941 | recombinant A3A, FAM/TAMRA ssDNA deamination fluorescence | hit rate 0.41% among 330,000 | AID 493011 | inhibition, % at 20 µM;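 active = at least 40% inhibition at 20 µM here, with at most 30% in a related deaminase screen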;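 note: plate controls were A3A with DMSO for no effect and wells lacking A3A enzyme for full effect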
APOBEC3A confirm = confirmation of human APOBEC3A DNA deaminase inhibitors; recombinant A3A, ssDNA deaminase UDG fluorescence assay; inhibition, % at 20 µM; hit rate 63% among 1,400; shares compounds with A3A deaminase;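 active = inhibition reaching a set limit, 80% of the first screen's cutoff, at 20 µM in any replicate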;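 note: plate controls were DMSO wells with A3A for no effect and wells lacking A3A enzyme for full effect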
UDG ctr A3A = UDG inhibition in APOBEC3A counter-screen. shares compounds with A3A deaminase. UDG counterscreen, FAM/TAMRA uracil oligo fluorescence. inhibition, % at 20 µM. 1,000 tested, under 10 active; call rule not given here
* marks the source's active call; other numbers are inactive results; u = inconclusive; x = no result shown.

SMILES	CendR NRP1 mod	APOBEC3G inh	ALR H2O2 inh	Yeast superoxide	PfM18AAP inh	A3A deaminase	APOBEC3A confirm	UDG ctr A3A
CCN1C(=NCc2cc(OC)c(OC)c(OC)c2)N[C@@H](c2ccccc2)[C@H](C(=O)OC)[C@H]1C	x	29	-3	107	-2	75*	47*	x
O=C(NNC(=O)c1ccc([N+](=O)[O-])cc1)c1ccc(Br)cc1	7	-5	8	103	-3	-4	x	x
CCn1c(CNC(=O)COc2ccc(C(C)C)cc2)nnc1SCC(=O)Nc1cc(F)ccc1C	4	23	3	104	0	78*	77*	10
N#C/C(=C(/O)CN1CCOCC1)c1nc(-c2ccccc2)cs1	-16	-4	36	83	-4	-5	x	x
COc1ccc(C(=O)NC(C)c2nnc(SCc3ccc(Cl)c(Cl)c3)n2C)cc1 (stereo not given)	-11	16	-18	112	11	57*	60*	-2
Cc1ccc(/C=C2/SC(=Nc3ccc(F)cc3)NC2=O)s1	-92	17	1	98	-13	51*	63*	-2
O=C(NCCOc1ccccc1)c1ncn[nH]1	3	21	-1	100	8	76*	52*	-3
O=C1NC[C@@H](CCCCN2CCN(CC3CCCCC3)C(=O)C2=O)N(Cc2ccccc2)C1=O	-4	x	x	x	x	x	x	x
COc1ccc(Oc2nc3ccccc3n(C)c2=O)cc1	-5	-1	-13	83	-5	1	x	x
CN1CCCN(S(=O)(=O)c2ccccc2)CC1	8	17	1	111	-5	67*	61*	-2
Cc1ccc(N(Cc2cc3cccc(C)c3[nH]c2=O)S(=O)(=O)c2ccccc2)c(C)c1	9	22	-9	105	-10	54*	67*	1
COc1ccc(Nc2nc(OC)nc(N3CCOCC3)n2)cc1	6	-5	-3	87	3	6	x	x
C=CCNc1nc2c(c(=O)n(C)c(=O)n2C)n1Cc1ccc(F)cc1	-2	1	-1	93	-3	1	x	x
O=C(NCCc1ccccc1)c1ccc2c(c1)OCCCO2	-2	6	-3	100	-6	42*	51*	2
COc1ccc(OCC(O)CN2CCN(c3ccccc3)CC2)cc1 (stereo not given)	3	-3	33	86	5	1	x	x
CCOc1ccc(OCCCC(=O)N2CCN(S(=O)(=O)c3ccc(Cl)cc3)CC2)cc1	3	15	-7	97	x	70*	77*	-2
COc1ccccc1-n1cc(-c2ccc(C)cc2)[nH]c1=S	10	-2	33	94	6	-1	x	x
Cc1ccccc1-c1nc(CN2CCC(C(=O)NC3CCCCC3)CC2)c(C)o1	8	4	-8	72	-6	-3	x	x
N#Cc1nc(-c2cccc3ccccc23)oc1NCCN1CCOCC1	4	-8	70	93	-8	-2	x	x
CC(C)(C)OC(=O)NCCCC[C@H](NC(=O)c1[nH]cnc1C(=O)Nc1ccc(Cl)cc1)C(=O)OC(C)(C)C	-2	-6	21	98	x	-2	x	x
CCOC(=O)N1CCC(NC(=O)C2CCCN(C(=O)N3CCOc4ccccc43)C2)CC1 (stereo not given)	17	-6	-2	99	6	54*	-4	-1
COc1ccc(-c2noc(CSc3nc(-c4ccccc4)cc(=O)[nH]3)n2)cc1	-10	14	-9	103	4	56*	22	x
CCCn1c(N)c(C(=O)CSc2ncc(C(F)(F)F)cc2Cl)c(=O)[nH]c1=O	-8	-2	17	104	-2	0	x	x
O=C(CSc1n[nH]c(-c2ccncc2)n1)Nc1ccc(Cl)c(Cl)c1	3	15	-1	104	-7	59*	48*	6
COc1cccc(C(=O)Nc2ccccc2N2CCN(C(=O)c3ccccc3)CC2)c1	4	-2	-1	87	x	2	x	x
CCOC(=O)Cc1csc(NC(=O)Cc2ccc(Cl)cc2)n1	4	-2	-1	100	-4	5	x	x
Cn1c(=O)[nH]c(=O)c2c1nc(Br)n2C/C=N/NC(=O)c1ccccc1	-1	-5	-3	110	4	-2	x	x

Screening data from PubChem.
